Assay outcomes: PubChem, National Center for Advancing Translational Sciences (NCATS)
S-ASM inh = Inhibitors of Secretory Acid Sphingomyelinase (S-ASM): qHTS; Sphingomyelin phosphodiesterase (Homo sapiens), P17405; AID 504937, 2011; hit rate 0.006% among 340,000; Potency, µM (top dose mostly 57.5 µM), without a hit: at the top dose activity change, negative = inhibition, most hits filed as inhibitors; placental ASM, HMU-PC fluorogenic substrate, 60 min; note: potency is the fitted concentration of half-maximal effect
Target sequence (P17405 47-631 limits assumed): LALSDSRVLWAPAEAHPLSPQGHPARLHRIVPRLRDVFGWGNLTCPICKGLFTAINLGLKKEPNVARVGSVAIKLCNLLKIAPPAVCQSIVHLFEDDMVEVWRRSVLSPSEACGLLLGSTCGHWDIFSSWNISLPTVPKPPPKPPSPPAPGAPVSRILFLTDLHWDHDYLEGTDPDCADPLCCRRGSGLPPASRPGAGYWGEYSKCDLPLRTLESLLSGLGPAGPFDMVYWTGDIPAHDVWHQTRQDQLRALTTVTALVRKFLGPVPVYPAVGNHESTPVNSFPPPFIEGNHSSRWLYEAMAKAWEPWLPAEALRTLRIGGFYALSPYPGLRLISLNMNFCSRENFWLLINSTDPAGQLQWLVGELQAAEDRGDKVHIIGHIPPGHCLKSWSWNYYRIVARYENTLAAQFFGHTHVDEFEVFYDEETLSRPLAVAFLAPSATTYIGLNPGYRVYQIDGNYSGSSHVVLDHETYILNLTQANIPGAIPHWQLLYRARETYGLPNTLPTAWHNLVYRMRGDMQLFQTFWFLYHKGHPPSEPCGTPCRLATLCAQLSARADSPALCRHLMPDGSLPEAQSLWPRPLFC
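Fluorescence read-out (Ex 386 nm, Em 447 nm) after stopping the reaction at pH 10. Enzyme: ASM from human placenta; substrate HMU-PC0, 9 uM final; 60 min, 37 °C. Compound preincubation 10 min, ambient temperature.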
TGFb inhibitor = qHTS for Inhibitors of TGF-b; HepG2 CAGA-GFP TGF-b/SMAD3 reporter, GFP fluorescence, 18 h; TGF-beta stimulated, 500 pg/mL final; Potency, µM (highest dose often 46.1 µM), inactives show top-dose activity, negative = inhibition, most hits filed as inhibitors; hit rate 1.2% among 410,000; AID 588855, 2011; note: potency is the fitted concentration of half-maximal effect; % is set by controls: 0 for no effect and ±100 for the full control effect; nearly all actives have a fitted effect of over 65% in size
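HEPG2 CAGA-GFP cells (1000/well, DMEM with 1% FBS) were pre-incubated 2 h at 37 degrees C, given compound by pin tool, then stimulated with TGF-beta at 500 pg/mL final for 18 h before per-cell GFP fluorescence imaging.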
DT40 TDP1 no CPT = qHTS for Inhibitors of human tyrosyl-DNA phosphodiesterase 1 (TDP1): qHTS in cells in absence of CPT | hit rate 15% among 420,000 | Potency, µM (series often up to 46.2 µM), for the others: at the top dose activity change, negative = growth inhibition, most hits filed as inhibitors | DT40 Tdp1-/- hTDP1 cells, no CPT, ATP luminescence, 48 h; note: potency is the fitted concentration of half-maximal effect; % is set by controls: 0 for no effect and ±100 for the full control effect; nearly all actives have a fitted effect of over 55% in size
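DT40 Tdp1-/-;hTDP1 cells, no CPT (DMSO vehicle only), 400 cells/well; compounds pin-transferred; ≥48 hr, 37 °C; CellTiter-Glo 30 min RT dark, luminescence read.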
HepG2 viability = qHTS for Inhibitors of TGF-b: Cytotox Counterscreen; HepG2 CAGA-GFP viability, ATP luminescence, 18 h; hit rate 0.76% among 410,000; Potency, µM (series often up to 46.1 µM), for inactives: at the highest dose activity change, negative = cytotoxicity, actives largely listed as cytotoxic; note: potency is the fitted concentration of half-maximal effect
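HepG2 CAGA-GFP cells (1000/well, DMEM with 1% FBS) received compound, then TGF-beta at 500 pg/mL final, and were incubated 18 hours at 37 degrees C. Viability was read by CellTiter-Glo luminescence. Media-only wells were set as complete cell-killing and DMSO as no toxicity.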
IL1B secr inh = qHTS for Inhibitors of Inflammasome Signaling: IL-1-beta AlphaLISA Primary Screen; hit rate 4.7% among 360,000; THP-1 LPS/ATP IL-1B secretion, AlphaLISA, 16 h; stronger effect = lower value; activity change, % at 57.5 µM; in the data active = activity change below about -50%; inconclusive = mostly about -30% to -49%; note: % is set by controls: 0 for no effect and ±100 for the full control effect
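THP-1 cells pretreated 1 hr with compounds (up to 57.5 uM final), then stimulated with LPS (250 ng/mL final) plus ATP (1.25 mM final); secreted IL-1B measured by AlphaLISA after 16 hr, decreased signal indicating inhibition.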
TDP1 cell CPT = qHTS for Inhibitors of human tyrosyl-DNA phosphodiesterase 1 (TDP1): qHTS in cells in presence of CPT; chicken DT40 Tdp1-/-;hTDP1 cells + 20 nM CPT, ATP luminescence, 48 h; Potency, µM (series often up to 46.2 µM), inactives show at the highest dose activity change, negative = growth inhibition, hits mostly inhibitors; hit rate 12% among 420,000; AID 686979, 2013; note: potency is the fitted concentration of half-maximal effect; % is set by controls: 0 for no effect and ±100 for the full control effect; nearly all actives have a fitted effect of over 55% in size
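Cell growth measured by CellTiter-Glo luminescence after a minimum 48 h, 37 C compound exposure with 20 nM CPT in Tdp1-knockout DT40 cells stably expressing hTDP1, seeded 400/well; qHTS titration format.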
* marks the source's active call; other numbers are inactive results; i = inactive; ? = inconclusive; . = no result given; [ ] = another dose, or the depositor's remark. Sampled rows, rich in hits. Any-hit rate of the full collection: about 19%. Unless noted, calls come from the whole dose curve; as a rule, active = well fitted curve in the direction sought with a large enough effect; inconclusive = small, poorly fitted or top-dose-only effect, or another doubt; inactive = no such curve, though single readings can be large; an effect the other way counts as inactive or inconclusive.

SMILES	S-ASM inh	TGFb inhibitor	DT40 TDP1 no CPT	HepG2 viability	IL1B secr inh	TDP1 cell CPT
COc1cccc(CNC(=O)c2ccc3c(c2)nnn3C2CCCC2)c1	.	?	-26%	-70%	.	?
COCCCn1c(C)nc2c(c1=O)c1nc3ccccc3nc1n2CCc1ccccc1	i	-3%	16µM*	-1%	-12	?
Cc1ccc(S(=O)(=O)NC2c3cccc4cccc(c34)C2Sc2n[nH]c(N)n2)cc1 (stereo unspecified)	-3%	-15%	16µM*	10%	-1	21µM*
COc1ccc(NC(=O)C[C@H]2C(=O)N(C3CCCCC3)C[C@@H]2CSC)cc1	.	-10%	?	-40%	-4	-12%
COC(=O)Nc1sc2c(c1C(N)=O)CCCCCC2	-2%	-1%	21µM*	-3%	-7	16µM*
CCOC(=O)CSc1nc2sc3c(c2c(=O)n1-c1ccccc1)CC(C(C)C)OC3 (stereo unspecified)	.	15%	?	-15%	.	?
CN(C(=O)COC(=O)/C=C/c1ccccc1)C1CCS(=O)(=O)C1 (stereo unspecified)	.	4%	-13%	-6%	0	-2%
CCOC(=O)c1c(NC(=O)COC(=O)c2cccc([N+](=O)[O-])c2)sc(C(=O)N(C)C)c1C	.	4%	-1%	-49%	-4	-4%
COc1ccc(-c2csc(NC(=O)CSc3nc4ccccc4c(=O)[nH]3)n2)cc1	-5%	9%	?	-5%	64	?
CN(C)S(=O)(=O)c1cccc(NC(=O)c2ccncc2)c1	2%	1%	?	-4%	6	-20%
N#Cc1ccc(C(=O)N(Cc2ccco2)c2c(N)n(Cc3ccccc3)c(=O)[nH]c2=O)cc1	8%	15%	17%	0%	-7	2%
CCOc1ccc(S(=O)(=O)N(CC(=O)N2CCC(C(N)=O)CC2)c2ccc(F)cc2)cc1	.	9%	2%	1%	-9	-11%
Cc1ccc(OCc2cc(C(=O)N3CCCCCCC3)no2)cc1C	-1%	-7%	5%	-18%	-15	-18%
S=C(NNc1ccnc2cc(Cl)ccc12)Nc1ccccc1Cl	-4%	?	2.6µM*	-18%	-91*	4.1µM*
CCOc1ccccc1C(=O)NC1CC2CCCC(C1)N2Cc1nnnn1Cc1ccco1 (stereo unspecified)	4%	-14%	16µM*	-25%	?	?
CCOC(=O)N1CCN(S(=O)(=O)N2CCCC(C(=O)NCc3ccccc3OC)C2)CC1 (stereo unspecified)	4%	13%	?	2%	41	?
COc1ccc(/C=N\NC(=O)c2sccc2C)cc1Cn1nc(C)cc1C	-4%	-3%	?	-9%	-13	7.3µM*
O=C(O)c1c(-c2ccccc2)oc2ccc(OCc3c(F)cccc3Cl)cc12	.	?	-10%	-26%	.	-1%
O=C(c1cnccn1)N1CCC2(CC1)CN(c1cccc(-c3ccccc3)c1)C2	.	.	?	.	.	18µM*
O=[N+]([O-])c1cccnc1N1CCC(c2cc(-c3ccc(Cl)cc3Cl)n[nH]2)CC1	-12%	-15%	21µM*	-96%	0	18µM*
CC1(C(=O)Nc2ccc3c(c2)OCCO3)CSCC(=O)N1C1CC1 (stereo unspecified)	.	.	2%	.	0	18%
COc1ccc(NC(=O)CN(C)CC(=O)NCCc2ccc(F)cc2)cc1	1%	-11%	1%	-20%	1	-1%
O=c1[nH]c(CSc2nnc(-c3ccccc3)n2-c2ccccc2)nc2ccccc12	-2%	-8%	-14%	-34%	19	-28%
C=CCNC(=S)NNC(=O)C(CCCC)CC(C)(C)O (stereo unspecified)	1%	-11%	7.3µM*	0%	0	8.2µM*
CCCOc1ccc(-c2cn3ccccc3n2)cc1[N+](=O)[O-]	-5%	-11%	15µM*	-38%	-24	?
SMILES	S-ASM inh	TGFb inhibitor	DT40 TDP1 no CPT	HepG2 viability	IL1B secr inh	TDP1 cell CPT
Cc1[nH]c2ccccc2c1C1(O)C(=O)N(Cc2ccc3c(c2)OCO3)c2ccccc21 (stereo unspecified)	-9%	?	5.2µM*	-32%	12	3.3µM*
CCc1nnc(NC(=O)c2ccc(-c3ccc(C(C)=O)cc3)o2)s1	18%	-8%	5%	-1%	?	-16%
CC(C)[C@H](CO)Nc1nc(Nc2ccc(C(=O)O)c(Cl)c2)c2ncn(C(C)C)c2n1	.	.	-1%	.	.	4%
COC(=O)c1c(NC(=S)NN2CCOCC2)sc2c1CCCC2	-10%	?	15µM*	-19%	-13	?
C=CC[C@@H](CC(=O)N[C@@H](CO)Cc1ccccc1)C(=O)N[C@H](COC(=O)[C@@H](CC=C)CC(=O)OC(C)(C)C)Cc1c[nH]c2ccccc12	-6%	?	3.7µM*	-51%	?	16µM*
Cc1ccc(S(=O)(=O)N2CCN(S(=O)(=O)c3ccccc3)C2c2ccc(N(C)C)cc2)cc1 (stereo unspecified)	-2%	-1%	?	-4%	10	16µM*
CCCCCCN1C[C@H](O)[C@@H](n2cc(-c3ccc(F)cc3)nn2)C[C@@H]1c1ccc(C)cc1	.	-24%	23µM*	-33%	-18	?
O=C1CC(c2nc(-c3ccccc3)no2)CN1c1ccc2c(c1)OCCO2 (stereo unspecified)	.	-2%	-12%	-18%	.	-10%
O=C(CSc1nnc2ncccn12)Nc1cccc2ccccc12	1%	-18%	?	19%	15	-4%
COc1ccc(-n2cc(C#N)c(=O)n(Cc3ccc(F)cc3)c2=O)cc1	1%	-9%	15µM*	0%	32	21µM*
